Screening results: PubChem, National Center for Advancing Translational Sciences (NCATS)
Only some compounds are listed: those with a hit (about 6.2% of all), similar ones and a draw of the others.
ATXN2 expr inh: inhibitors of ATXN2 expression. HEK-293 ATXN2-luciferase reporter, luminescence, 24 h. AID 1745845. actives 0.72% (n = 360,000). Potency, µM (titrated, usually from 57 µM), inactives show at the top dose activity change, negative = inhibition, actives largely listed as inhibitors; note: % is set by controls: 0 for no effect and ±100 for the full control effect; nearly all actives have a fitted effect of over 55% in size
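qHTS (up to 57 uM final) was run with 24 h compound exposure of reporter cells at 37 °C. Each well was multiplexed: SteadyGlo luminescence measured ATXN2-luciferase expression after a fluorogenic Gly-Phe-AFC viability readout (25 uM final).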
HT1080 IDH1KD tx: HT-1080 IDH1 knockdown cell toxicity (counter line); HT-1080 IDH1 knockdown viability, ATP luminescence, 48 h; Potency, µM (series often up to 46.1 µM), inactives show at the top dose activity, negative = toxicity, most hits filed as cytotoxic; actives 2% (n = 360,000); AID 686971;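 note: 0% = DMSO wells and -100% = cell-free medium wells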
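% activity derives from luminescence (CellTiter-Glo), normalised to DMSO and no-cell wells. HT-1080-IDH1KD cells, 750/well, had 48 h compound exposure at 37 °C.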
S2 tox: viability counter-screen for ATXN expression inhibitors; S2 cells (HEK-293 line with an ATXN2-luciferase reporter) viability, CellTiter-Fluor protease fluorescence, 24 h; Potency, µM (doses to about 56.7 µM), hits mostly cytotoxic; actives 0.49% (n = 400,000); AID 651635; note: nearly all actives have a fitted effect of over 40% in size
HT1080NT lethal: kills 2HG-producing HT-1080-NT fibrosarcoma cells. HT-1080-NT fibrosarcoma viability, CellTiter-Glo ATP luminescence, 48 h. Potency, µM (titrated, usually from 46.1 µM), inactives show top-dose activity, negative = less viability, actives largely listed as cytotoxic. actives 1.6% (n = 360,000). AID 686970;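 note: NT is the 2HG producing partner of a matched IDH1 knockdown line; 0% = DMSO-treated cells and -100% = media-only wells without cells; nearly all actives have a fitted effect of over 55% in size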
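Viability by CellTiter-Glo luminescence after 48 h compound exposure at 37C of HT-1080-NT cells (750/well, RPMI, 5% FBS). % activity scaled between DMSO wells and medium-only wells, then curve-fitted and categorized by curve class.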
KB-3-1 cytotox: kills parental KB-3-1 adenocarcinoma cells | AID 1347075 | KB-3-1 viability, CellTiter-Glo ATP luminescence, 72 h | Potency, µM (highest dose often 46.1 µM), most hits filed as cytotoxic | actives 1.4% (n = 400,000); note: % is set by controls: 0 for no effect and ±100 for the full control effect; nearly all actives have a fitted effect of over 60% in size
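Screening of KB-3-1 cells (DMEM, 10% FBS, phenol-red free) ran from lowest to highest compound concentration; after 72 h at 37 °C viability was read luminescently and curves fitted.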
KB-V1 MDR tox: KB-V1 MDR subline cytotoxicity | actives 3.4% (n = 400,000) | Potency, µM (titrated, usually from 46.1 µM), actives largely listed as cytotoxic | KB-V1 MDR cells viability, CellTiter-Glo, 72 h | AID 1347076; note: % is set by controls: 0 for no effect and ±100 for the full control effect; nearly all actives have a fitted effect of over 60% in size
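Cells of the MDR subline KB-V1 are plated, dosed with compound at multiple concentrations, and incubated 72 h at 37 degrees C; CellTiter-Glo is then added and luminescence read after 10 min.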
* hit, by the source's call; i = inactive; ? = inconclusive; · = no result given. Calls come from the whole dose curve; as a rule, active = well fitted curve in the direction sought with a large enough effect; inconclusive = small, poorly fitted or top-dose-only effect, or another doubt; inactive = no such curve, though single readings can be large; an effect the other way counts as inactive or inconclusive. Potency is the fitted concentration of half-maximal effect.

SMILES	ATXN2 expr inh	HT1080 IDH1KD tx	S2 tox	HT1080NT lethal	KB-3-1 cytotox	KB-V1 MDR tox
Cc1cccc(CN2CCCC(C(=O)c3cccc(OC(C)C)c3)C2)n1 (stereo not given)	·	-3%	32µM*	3%	i	i
CC[C@@H](O)C[C@H]1CCC[C@@]2(C[C@@H]3OC(=O)/C=C/[C@@](C)(O)[C@@H](O)[C@H](C)[C@@H](O)[C@H](OC4CCC(N(C)C)C(C)O4)[C@@H](O)[C@](C)(O)CCCCC/C=C/[C@@H]4CC(C)(C)O[C@@]4(O)C[C@H](O2)[C@H]3C)O1 (stereo not given in full)	?	?	·	-9%	0.16µM*	0.073µM*
CC1CCN2c3nc4ccccn4c(=O)c3CC3(C(=O)N(C)C(=O)N(C)C3=O)C2C1 (stereo not given)	4%	-1%	i	-17%	i	7.3µM*
C[C@@H]1[C@H](O)[C@@H](C)C=CC=CCCC=CC=CC=CC=C[C@H](O[C@H]2O[C@@H](C)[C@H](O)[C@@H](N)[C@@H]2O)CC2O[C@](O)(C[C@@H](O)[C@H](O)CC[C@@H](O)C[C@@H](O)C[C@@H](O)CC(=O)O[C@H]1C)C[C@H](O)[C@H]2C(=O)O	10%	·	i	·	·	·
Cc1[nH]c2ccc(OC(F)(F)F)cc2c1CCNCc1cccc([N+](=O)[O-])c1	?	13µM*	i	15µM*	?	?
NC(CCc1ccccc1)c1csc(NC(=O)Nc2ccccc2Oc2ccccc2)n1 (stereo not given)	?	?	?	23µM*	?	23µM*
Cc1nccc2c1[nH]c1ccc(Br)cc12	-14%	-20%	i	-21%	i	?
CCOc1ccc(-c2nc(CSCC(=O)NCCc3ccc(OCC)c(OCC)c3)c(C)o2)cc1	20µM*	·	32µM*	·	i	?
CCOC(=O)C(O)(c1ccc(N(CC)C(=O)OC)cc1)C(F)(F)F (stereo not given)	16%	4%	i	-5%	i	21µM*
CCOc1ccc(CC(=O)Nc2ccc3c(c2)N(C)C(=O)c2ccccc2S3)cc1OCC	-25%	·	?	·	i	i
COc1ccc(CNCCc2c[nH]c3ccccc23)c(OC)c1C	-31%	26µM*	?	?	i	?
COc1ccc(CCNC(=O)c2ccc3c(c2)N(Cc2cccc(Cl)c2)C(=O)CS3)cc1OC	?	·	?	·	i	?
O=C1NCCOC(=O)[C@@H](Cc2ccc(F)cc2)CC/C=C/C[C@H]1CC(=O)N(CCO)Cc1ccccc1	-15%	4%	i	4%	i	i
CC1CN(C(=O)c2ccc(S(=O)(=O)Nc3ccccc3F)cc2)CC(C)O1 (stereo not given)	6%	0%	?	-11%	i	i
O=C(CN1CCN(c2nc(-c3ccc(F)cc3)cs2)CC1)NCc1ccc2c(c1)OCO2	?	?	i	?	i	?
CCCCNC(=O)c1cc(-c2cccnc2)nc2ccc(S(=O)(=O)NCCCC)cc12	-12%	·	?	·	i	i
Cc1ccc(C(=O)Nc2nc3ccccc3[nH]2)cc1	3.5µM*	?	i	?	?	?
COP(=O)(OC)[C@@H](O)C(Cl)(Cl)Cl	·	·	i	·	·	·
Cc1ccc(O)c(C(=O)c2cc(C(=O)NCc3ccccc3)c(=O)n(Cc3ccccc3)c2)c1	-7%	-10%	i	-10%	i	i
O=C(CNC(=O)OCc1ccccc1)Nc1ccc(Br)cc1C(=O)c1ccccc1	6%	?	i	?	?	10µM*
O=C1N[C@@H](Cc2ccccc2)C(=O)N2[C@H]3Nc4ccccc4[C@@]3([C@]34C[C@H]5C(=O)N[C@@H](Cc6ccccc6)C(=O)N5[C@H]3Nc3ccccc34)C[C@@H]12	?	-8%	13µM*	-8%	i	i
CC1N(C)c2cc(NC(=O)c3ccco3)c(P(=O)(Nc3ccc([N+](=O)[O-])cc3)N3CCOCC3)cc2C1(C)C (stereo not given)	-24%	10µM*	i	?	?	i
CC(=O)c1ccc2c(c1)C1C(Cl)C(Sc3ccccc3[N+](=O)[O-])CC1C(C(=O)O)N2 (stereo not given)	-4%	5%	?	5%	i	10µM*
